# Results taken from the supplement of paper PMC9794691.
# Test system: PC9
# Experiment: area under confluence curve of compound monotherapy; compare to DMSO control AUC of the same experiment (AUC (confluence x time, arbitrary))
# Details: 10 nM; DMSO control AUC in same experiment: 18385
# Method: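 compare to DMSO control AUC of the same experiment; Monotherapy arm of the osimertinib DTP screen: EGFR-mutant NSCLC cells were treated with the test compound alone at a fixed dose (highest dose with <50% inhibition of parental cells, or 1 uM), then switched to drug-free medium at the DTP stage. IncuCyte confluence was tracked and AUC computed in Prism. AUC scale depends on experiment duration, so each row carries the same-experiment DMSO control AUC (monotherapy activity = DMSO AUC minus monotherapy AUC). The monotherapy value is shared between screen formats.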
row,SMILES,area under confluence curve
1,Cc1nc(-c2nc(-c3ccc(OC(F)(F)F)cc3)no2)nn1Cc1cccc(N2CCC(S(C)(=O)=O)CC2)c1,18100

# Same assay, conditions: 10 nM; DMSO control AUC in same experiment: 19076
row,SMILES,area under confluence curve
1,Cc1nc(-c2nc(-c3ccc(OC(F)(F)F)cc3)no2)nn1Cc1cccc(N2CCC(S(C)(=O)=O)CC2)c1,18900

# Same assay, conditions: 10 nM; DMSO control AUC in same experiment: 21341
row,SMILES,area under confluence curve
1,CC(=O)Nc1cccc(-n2c(=O)n(C3CC3)c(=O)c3c(Nc4ccc(I)cc4F)n(C)c(=O)c(C)c32)c1 [Trametinib],20400

# Same assay, conditions: 10 nM; DMSO control AUC in same experiment: 49189
row,SMILES,area under confluence curve
1,CC(=O)Nc1cccc(-n2c(=O)n(C3CC3)c(=O)c3c(Nc4ccc(I)cc4F)n(C)c(=O)c(C)c32)c1 [Trametinib],49600

# Same assay, conditions: 30 nM; DMSO control AUC in same experiment: 27958
row,SMILES,area under confluence curve
1,Cc1nc(Nc2ncc(C(=O)Nc3c(C)cccc3Cl)s2)cc(N2CCN(CCO)CC2)n1 [Dasatinib],22500

# Same assay, conditions: 30 nM; DMSO control AUC in same experiment: 28243
row,SMILES,area under confluence curve
1,Cc1nc(Nc2ncc(C(=O)Nc3c(C)cccc3Cl)s2)cc(N2CCN(CCO)CC2)n1 [Dasatinib],18100

# Same assay, conditions: 100 nM; DMSO control AUC in same experiment: 20347
row,SMILES,area under confluence curve
1,Cc1nc(Nc2n[nH]c3c2CN(C(=O)N[C@H](CN(C)C)c2ccccc2)C3(C)C)c2sccc2n1,22800

# Same assay, conditions: 100 nM; DMSO control AUC in same experiment: 22064
row,SMILES,area under confluence curve
1,C=CCn1c(=O)c2cnc(Nc3ccc(N4CCN(C)CC4)cc3)nc2n1-c1cccc(C(C)(C)O)n1,21300

# Same assay, conditions: 100 nM; DMSO control AUC in same experiment: 27958
row,SMILES,area under confluence curve
1,COC(=O)c1ccc([C@H]2c3[nH]c4ccccc4c3C[C@H](C(=O)OC)N2C(=O)CCl)cc1,27800

# Same assay, conditions: 100 nM; DMSO control AUC in same experiment: 28684
row,SMILES,area under confluence curve
1,CCN1CCN(Cc2ccc(Nc3ncc(F)c(-c4cc(F)c5nc(C)n(C(C)C)c5c4)n3)nc2)CC1 [Abemaciclib],28400

# Same assay, conditions: 100 nM; DMSO control AUC in same experiment: 30326
row,SMILES,area under confluence curve
1,COC(=O)c1ccc([C@H]2c3[nH]c4ccccc4c3C[C@H](C(=O)OC)N2C(=O)CCl)cc1,27300

# Same assay, conditions: 100 nM; DMSO control AUC in same experiment: 30578
row,SMILES,area under confluence curve
1,CCN1CCN(Cc2ccc(Nc3ncc(F)c(-c4cc(F)c5nc(C)n(C(C)C)c5c4)n3)nc2)CC1 [Abemaciclib],29700

# Same assay, conditions: 100 nM; DMSO control AUC in same experiment: 30604
row,SMILES,area under confluence curve
1,C=CCn1c(=O)c2cnc(Nc3ccc(N4CCN(C)CC4)cc3)nc2n1-c1cccc(C(C)(C)O)n1,30700

# Same assay, conditions: 100 nM; DMSO control AUC in same experiment: 31219
row,SMILES,area under confluence curve
1,COC[C@H]1Cn2cc(-c3nc(Nc4ccnn4C)ncc3C)nc2C(=O)N1Cc1ccc(F)c(F)c1,30900

# Same assay, conditions: 100 nM; DMSO control AUC in same experiment: 45737
row,SMILES,area under confluence curve
1,COC(=O)c1ccc([C@H]2c3[nH]c4ccccc4c3C[C@H](C(=O)OC)N2C(=O)CCl)cc1,46100

# Same assay, conditions: 100 nM; DMSO control AUC in same experiment: 49189
row,SMILES,area under confluence curve
1,COC[C@H]1Cn2cc(-c3nc(Nc4ccnn4C)ncc3C)nc2C(=O)N1Cc1ccc(F)c(F)c1,46200

# Same assay, conditions: 100 nM; DMSO control AUC in same experiment: 88996
row,SMILES,area under confluence curve
1,CCN1CCN(Cc2ccc(Nc3ncc(F)c(-c4cc(F)c5nc(C)n(C(C)C)c5c4)n3)nc2)CC1 [Abemaciclib],88400

# Same assay, conditions: 300 nM; DMSO control AUC in same experiment: 19507
row,SMILES,area under confluence curve
1,CN1CCN(CCOc2cc(OC3CCOCC3)c3c(Nc4c(Cl)ccc5c4OCO5)ncnc3c2)CC1 [Saracatinib],16000

# Same assay, conditions: 300 nM; DMSO control AUC in same experiment: 22064
row,SMILES,area under confluence curve
1,CN(C)CCCOc1ccc(-c2ccc3ncc4c(c3c2)n(C2CCOCC2)c(=O)n4C)cn1,22000

# Same assay, conditions: 300 nM; DMSO control AUC in same experiment: 28243
row,SMILES,area under confluence curve
1,CN1CCN(CCOc2cc(OC3CCOCC3)c3c(Nc4c(Cl)ccc5c4OCO5)ncnc3c2)CC1 [Saracatinib],24000

# Same assay, conditions: 300 nM; DMSO control AUC in same experiment: 29563
row,SMILES,area under confluence curve
1,CN(C)CCCOc1ccc(-c2ccc3ncc4c(c3c2)n(C2CCOCC2)c(=O)n4C)cn1,30100

# Same assay, conditions: 300 nM; DMSO control AUC in same experiment: 30604
row,SMILES,area under confluence curve
1,CN(C)CCCOc1ccc(-c2ccc3ncc4c(c3c2)n(C2CCOCC2)c(=O)n4C)cn1,30300

# Same assay, conditions: 1000 nM; DMSO control AUC in same experiment: 20567
row,SMILES,area under confluence curve
1,Cc1nc(N2CCC3(CC2)CO[C@@H](C)[C@H]3N)c(CO)nc1-c1cccc(Cl)c1Cl,20500
2,Cc1cccc(-c2[nH]c(C(C)(C)C)nc2-c2ccc3nccnc3c2)n1,20400

# Same assay, conditions: 1000 nM; DMSO control AUC in same experiment: 21594
row,SMILES,area under confluence curve
1,COc1nn(C)cc1Nc1nccc(-c2c[nH]c3c(NC(=O)[C@@H](C)N4CCN(C)CC4)cccc23)n1,20800
2,O=C([C@@H](Cc1cccc(C(F)(F)F)c1)NS(=O)(=O)c1cc(F)c2c(c1)CCNC2)N1CCCC1,20800

# Same assay, conditions: 1000 nM; DMSO control AUC in same experiment: 21678
row,SMILES,area under confluence curve
1,Cc1nc(N2CCC3(CC2)CO[C@@H](C)[C@H]3N)c(CO)nc1-c1cccc(Cl)c1Cl,22100

# Same assay, conditions: 1000 nM; DMSO control AUC in same experiment: 22064
row,SMILES,area under confluence curve
1,C[C@@H](Oc1cc(-c2cnn(C3CCNCC3)c2)cnc1N)c1c(Cl)ccc(F)c1Cl [Crizotinib],21100
2,C[C@@H]1COCCN1c1cc(C2([S@](C)(=N)=O)CC2)nc(-c2cc[nH]c3nccc2-3)n1,21700
3,Cc1cccc(-c2[nH]c(C(C)(C)C)nc2-c2ccc3nccnc3c2)n1,21700
4,O=C(c1cc(Cc2n[nH]c(=O)c3ccccc23)ccc1F)N1CCN(C(=O)C2CC2)CC1 [Olaparib],20000

# Same assay, conditions: 1000 nM; DMSO control AUC in same experiment: 28684
row,SMILES,area under confluence curve
1,C[C@@H](Nc1cc(F)cc(F)c1)c1cc(C(=O)N(C)C)cc2c(=O)cc(N3CCOCC3)oc12,28100

# Same assay, conditions: 1000 nM; DMSO control AUC in same experiment: 30326
row,SMILES,area under confluence curve
1,CCN(c1cc(-c2ccc(CN3CCOCC3)cc2)cc(C(=O)NCc2c(C)cc(C)[nH]c2=O)c1C)C1CCOCC1 [Tazemetostat],29400

# Same assay, conditions: 1000 nM; DMSO control AUC in same experiment: 30578
row,SMILES,area under confluence curve
1,C[C@@H](Nc1cc(F)cc(F)c1)c1cc(C(=O)N(C)C)cc2c(=O)cc(N3CCOCC3)oc12,29100
2,Cc1[nH]nc(C(F)(F)F)c1Cc1sc2c(c1C(=O)N1C[C@](C)(O)CO1)c(=O)n(C)c(=O)n2C(C)C,30100

# Same assay, conditions: 1000 nM; DMSO control AUC in same experiment: 30580
row,SMILES,area under confluence curve
1,C[C@@H](Nc1cc(F)cc(F)c1)c1cc(C(=O)N(C)C)cc2c(=O)cc(N3CCOCC3)oc12,28800
2,CS(=O)(=O)N1CCN(Cc2cc3nc(-c4cccc5[nH]ncc45)nc(N4CCOCC4)c3s2)CC1,24700

# Same assay, conditions: 1000 nM; DMSO control AUC in same experiment: 30604
row,SMILES,area under confluence curve
1,C[C@@H]1COCCN1c1cc(C2([S@](C)(=N)=O)CC2)nc(-c2cc[nH]c3nccc2-3)n1,30800
2,O=C(c1cc(Cc2n[nH]c(=O)c3ccccc23)ccc1F)N1CCN(C(=O)C2CC2)CC1 [Olaparib],30200

# Same assay, conditions: 1000 nM; DMSO control AUC in same experiment: 43316
row,SMILES,area under confluence curve
1,C[C@@H](Nc1cc(F)cc(F)c1)c1cc(C(=O)N(C)C)cc2c(=O)cc(N3CCOCC3)oc12,42700

# Same assay, conditions: 1000 nM; DMSO control AUC in same experiment: 45737
row,SMILES,area under confluence curve
1,Cc1onc(C(=O)N2CCN(C(c3ccc(Cl)cc3)c3ccc(Cl)cc3)CC2)c1[N+](=O)[O-],46500

# Same assay, conditions: 1000 nM; DMSO control AUC in same experiment: 72888
row,SMILES,area under confluence curve
1,CCn1cc(-c2cccc(C(F)(F)F)c2)c2sc(C(=N)NC3CCS(=O)(=O)CC3)cc2c1=O,73000
